High-throughput results deposited in PubChem BioAssay by National Center for Advancing Translational Sciences (NCATS).
BRCT PPI red: qHTS Assay for Inhibitors of BRCT-Phosphoprotein Interaction (Red Fluorophore); Breast cancer type 1 susceptibility protein (Homo sapiens), P38398; BRCT-phosphopeptide binding, red fluorescence polarization; Potency, µM (series often up to 76.9 µM), for inactives: at the top dose activity change, negative = inhibition, hits mostly inhibitors; 75,000 compounds, 0.03% hits; AID 892, 2007; also: % is scaled to controls: 0 for no effect and ±100 for the full control effect
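Rhodamine-labelled pBACH1 10-mer (100 nM) bound to BRCT domain (100 nM) at pH 7.3; compounds incubated 12 min room temperature, polarization read. Free peptide defines full inhibition; unlabelled decapeptide titrated as control.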
USP2a inh: qHTS Assay for Inhibitors of Ubiquitin-specific Protease USP2a; Ubiquitin carboxyl-terminal hydrolase 2 (Homo sapiens), O75604; USP2a enzymatic assay, qHTS inhibition; Potency, µM (series often up to 38.3 µM), for inactives: top-dose activity change, negative = inhibition, actives largely listed as inhibitors; 60,000 compounds, 0.1% hits; AID 927, 2007; also: potency is read from the fitted curve at half-maximal effect; nearly all actives have a fitted effect of over 60% in size
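Inhibition is measured in a cell-free coupled assay with 20 nM USP2 core, 20 nM Ub-PLA2 and 20 uM NBD C6-HPC, 2.5 h incubation. Activity normalized to NEM control.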
YjeE inh: qHTS Assay for Inhibitors of YjeE; purified YjeE enzyme, qHTS inhibition assay; Potency, µM; 71,000 compounds, 0.05% hits
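Fluorescence polarization of a BODIPY Texas Red–ADP probe (2 uM) bound to purified YjeE (10 uM) was read after 15 min room-temperature incubation with compounds. Loss of polarization marks inhibitors; ADP serves as titrated control.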
Pol III holo inh: qHTS Assay for Inhibitors of DNA Polymerase III Holoenzyme System | reconstituted DNA polymerase III holoenzyme replication, biochemical | Potency, µM (series often up to 57.1 µM), inactives show at the highest dose activity change, negative = inhibition | 71,000 compounds, 0.25% hits | AID 603, 2007; also: potency is read from the fitted curve at half-maximal effect; % is scaled to controls: 0 for no effect and ±100 for the full control effect
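Reconstituted *E. coli* holoenzyme (0.35 nM Pol III, 1 nM beta, 154 nM SSB, 2 nM primase) was preincubated with compound for 15 min at RT. Synthesis on 1.4 nM ssM13Gori ran 35 min, then was stopped with PicoGreen/EDTA and read as dsDNA fluorescence.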
BRCT inh green: qHTS Assay for Inhibitors of BRCT-Phosphoprotein Interaction (Green Fluorophore); BRCA1 BRCT-phosphopeptide binding, green fluorescence polarization; Potency, µM (top dose mostly 76.9 µM), for the others: at the highest dose activity change, negative = inhibition, most hits filed as inhibitors; 75,000 compounds, 0.05% hits; AID 875, 2007;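 also: potency is read from the fitted curve at half-maximal effect; plate controls were peptide without protein for full effect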
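Compounds were incubated for 12 min at room temperature with a complex of 100 nM fluorescein-tagged pBACH1 decapeptide and 250 nM His-tagged BRCT protein. Buffer was phosphate pH 7.3 with EDTA, DTT and Tween 20. Disruption of binding lowers the polarization signal.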
Starred values were filed as active, the others as inactive; i = inactive; ? = inconclusive; / = no result shown; ! = repeats disagree; [ ] = remark or other dose. Sampled rows, rich in hits. Any-hit rate of the full collection: about 0.36%. Calls follow the shape of the dose curve; as a rule, active = well fitted curve in the direction sought with a large enough effect; inconclusive = small, poorly fitted or top-dose-only effect, or another doubt; inactive = no such curve, though single readings can be large; an effect the other way counts as inactive or inconclusive.

SMILES	BRCT PPI red	USP2a inh	YjeE inh	Pol III holo inh	BRCT inh green
O=C(OC1CCCCC1)c1ccc2c(c1)C1C=CCC1C(C(=O)O)N2 (configuration not stated)	?	-4%	i	20µM*	?
O=C(c1ccc(S(=O)(=O)N2CCC(c3nc4ccccc4s3)CC2)cc1)N1CCOCC1	0%	/	i	-7%	1%
C/C1=C2N=C(/C=C3N=C(/C(C)=C4\[N-]C(C)(C5N=C1C(C)(CCC(=O)NCC(C)OP(=O)([O-])O[C@H]1C(O)C(n6cnc7cc(C)c(C)cc76)O[C@@H]1CO)C5CC(N)=O)C(C)(CC(N)=O)C4CCC(N)=O)C(C)(CC(N)=O)C\3CCC(N)=O)C(C)(C)C/2CCC(N)=O.[CH2-]C1OC(n2cnc3c(N)ncnc32)C(O)C1O.[Co] (some centres not stated)	2%	3.2µM*	/	/	-3%[3.08 µM]
O=c1cc(O)cc(/C=C\c2ccc(O)c(O)c2)o1	-8%	-4%	i	6.3µM*	5%
O=c1oc2ccccc2c2oc3cc(O)c(O)cc3c12	0%	/	/	/	-2%
O=C(c1ccc(S(=O)(=O)N2CCC(c3nc4ccccc4[nH]3)CC2)cc1)N1CCOCC1	0%	13µM*	i	-2%	-2%
Cc1cc(N)c2cc(NC(=O)Nc3ccc4nc(C)cc(N)c4c3)ccc2n1	0%[15.4 µM]	/	i	4µM*	9%[15.4 µM]
O=C(OC1Cc2c(O)cc(O)cc2OC1c1cc(O)c(O)c(O)c1-c1c(C2Oc3cc(O)cc(O)c3CC2O)cc(O)c(O)c1O)c1cc(O)c(O)c(O)c1 (configuration not stated)	-3%	10µM*	/	/	-5%
COc1cc(/C=C/C(=O)/C=C(O)/C=C/c2ccc(O)c(OC)c2)ccc1O	1%	10µM*	/	/	25%[3.08 µM]
COC(=O)[C@@]1(Cc2ccc(F)cc2)[C@H]2c3cc(C(=O)N4CCCC4)n(Cc4ccccc4)c3C[C@H]2CN1C(=O)c1ccccc1	-3%	/	i	0%	1%
O=C1c2c(O)cc(O)cc2O[C@@H](c2ccc(O)c(O)c2)[C@H]1O	1%	-4%	i	-1%	-2%
CCOc1ccc(-c2nnc(NC(=O)CCCOc3cccc(C)c3)o2)cc1	1%	21%	i	-3%	0%
O=C1C=CC2=C3c4cc(O)c(O)cc4C[C@@]3(O)COC2=C1O	/	/	?	0.02µM*	/
CCCCCCCCCCCC(CC1OC(=O)C1CCCCCC)OC(=O)C(CC(C)C)NC=O (configuration not stated)	0%	10µM*	/	/	-6%[3.08 µM]
O=C(O)/C=C\c1c2ccc(=O)c(O)c-2oc2c(O)c(O)ccc12	?	/	?	0.1µM*	6.3µM*
CC(=O)N1CCC2(CCCN(c3ccccc3)C2)CC1	-2%	23%	i	-2%	7%
O=c1oc2c(O)c(O)cc3c(=O)oc4c(O)c(O)cc1c4c23	-5%	9%	i	0.005µM*	-10%
CCCCOC(=O)C1=C(C)Nc2ncnn2C1c1ccc(OC)c(OC)c1 (configuration not stated)	2%	3%	i	-1%	-3%
CS(=O)(=O)NCc1ccc(C(=O)NCCOc2ccccc2)cc1	-1%	18%	i	0%	-4%
O=C(Cc1ccc(Cl)cc1)Nc1ccc(-c2nnc(-c3ccco3)o2)cc1	0%	27%	i	20µM*	2%
COc1ccc(NC(=O)CN2CCN(c3ccc(Cl)cc3)CC2)c(OC)c1	2%	13µM*	i	-3%	1%
CCN(CC)CCC[C@H](C)Nc1c2ccc(Cl)cc2nc2ccc(OC)cc12	-1%[34.4 µM]	36%[17.1 µM]	i	32µM*!	?
COc1ccccc1N1CCN(C(=O)c2sc3nc(-c4ccc(F)cc4)cn3c2C)CC1	-2%	/	i	2%	-2%
Cc1cc(=O)c2c(O)c(O)ccc2o1	1%	-6%	i	-3%	-4%
Cc1noc(C)c1CSc1nnc2c(C)cc3ccccc3n12	-2%	-6%	i	0%	-6%
SMILES	BRCT PPI red	USP2a inh	YjeE inh	Pol III holo inh	BRCT inh green
O=C(O)c1c(Sc2ccccc2)c2cc(Cl)ccc2n1Cc1ccc(Cl)cc1	-4%	/	/	/	-6%
COc1ccc(N2CC(C(=O)Nc3ccc4c(c3)OCO4)CC2=O)cc1 (configuration not stated)	1%	-7%	i	-4%	-6%
CCOC(=O)N1CCN(c2cc(NCCC(=O)O)c3c4c(onc24)-c2ccccc2C3=O)CC1	-9%	15%	i	-24%	-2%
N.N.N.N.N.N.N.N.N.N.N.N.N.N.O.O.[Ru].[Ru].[Ru]	0%	?	79µM*	32µM*	3%
O=C(O)C1Nc2c(O)cccc2C2C=CCC12 (configuration not stated)	-19%	-21%	i	3.2µM*	-13%
O=C(O)/C=C/c1ccc(O)c(O)c1	-2%	-1%	/	/	2%
OC[C@H]1O[C@@H](OC[C@H]2O[C@@H](O)[C@H](O)[C@@H](O)[C@@H]2O)[C@H](O)[C@@H](O)[C@@H]1O	2%	/	/	/	-2%
O=C(O)[C@H]1CCCC[C@@H]1c1c2ccc(=O)c(O)c-2oc2c(O)c(O)ccc12	-24%[15.4 µM]	/	i	0.32µM*	-10%[15.4 µM]
O=C(Nc1cn(-c2ccccc2)nc1-c1cccs1)c1ccco1	2%	26%	i	4%	2%
O=C(Nc1nc(-c2ccco2)c(-c2ccco2)s1)C1CC(=O)N(c2ccc3c(c2)OCCO3)C1 (configuration not stated)	?	?	i	10µM*	?
O=C(O)CCCNc1cc(N2CCC3(CC2)OCCO3)c2noc3c2c1C(=O)c1ccccc1-3	?	14%	i	3.2µM*	-15%
Oc1cc(O)c2c(c1)O[C@H](c1ccc(O)c(O)c1)[C@@H](O)[C@@H]2c1c(O)cc(O)c2c1O[C@@H](c1ccc(O)c(O)c1)[C@H](O)C2	2%[15.4 µM]	/	i	0.63µM*	0%[15.4 µM]
COc1cccc(NC(=O)Cn2c(=O)n(CCCC(=O)NCc3ccco3)c(=O)c3ccccc32)c1	0%	25%	i	-5%	-1%
Cc1ccc(S(=O)(=O)Oc2ccc(N=Nc3ccc(-c4ccc(N=Nc5c(O)ccc6cc(S(=O)(=O)O)cc(S(=O)(=O)O)c56)c(C)c4)cc3C)cc2)cc1	3%	/	i	32µM*	7%
O=C1c2cc([N+](=O)[O-])ccc2-c2ccc3c4ccc5c6c(ccc(c7ccc1c2c73)c64)C(=O)c1cc([N+](=O)[O-])ccc1-5	-7%[15.4 µM]	/	i	4µM*	-4%[15.4 µM]
